Results published in the supplement of paper PMC8975748.
Where a name gives a salt, the structure may show the parent alone.

Tested on: Saccharomyces cerevisiae BY4741 SeMeCo community
Assay: z-score of subpopulation abundance vs DMSO median, subpopulation auxotrophic for M; higher = larger share of this subpopulation than in DMSO controls
Conditions: 10 µM; 24 h; SM minimal medium; subpopulation (auxotrophy): M
Summary of the method: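 Cells of a Saccharomyces cerevisiae BY4741 community, carrying four plasmids that each restored one auxotrophy and encoded a distinct fluorescent protein, were pre-grown overnight to OD600 1.0 and diluted to 0.3. A 70 µl volume was added to 384-well plates acoustically predosed with library drugs (10 µM final) and grown 24 h in minimal SM medium. After paraformaldehyde fixation, automated confocal microscopy was used, with single-auxotroph fluorescent strains for thresholds and autofluorescence correction. The abundance of each subpopulation was scored as a z-score against the vehicle-well median.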

SMILES | z-score of subpopulation abundance
CC(C(=O)O)c1ccc(C(=O)c2cccs2)cc1 (stereo unspecified) [Suprofen] | -0.68
COc1cccc2c1C(=O)c1c(O)c3c(c(O)c1C2=O)C[C@@](O)(C(=O)CO)C[C@@H]3O[C@H]1C[C@H](N)[C@H](O[C@@H]2CCCCO2)[C@H](C)O1 [Pirarubicin] | -12
N=C(N)NC(=N)N1CCOCC1 [Moroxydine HCl] | -0.15
Nc1c(CC(=O)O)cccc1C(=O)c1ccccc1 [Amfenac Sodium Monohydrate] | 0.25
CN1CCN(c2c(F)cc3c(=O)c(C(=O)O)cn4c3c2OCN4C)CC1 [Marbofloxacin] | 0.52
CN1CCOC(c2ccccc2)c2ccccc2C1 (stereo unspecified) [Nefopam HCl] | 0.02
COc1ccc(C(C)=O)c(O)c1 [Paeonol] | -0.69
Cc1ccc2c(Cl)cc(Cl)c(O)c2n1 [Chlorquinaldol] | 7.61
NC[C@@H]1O[C@H](O[C@H]2[C@@H](O)[C@H](O[C@@H]3[C@@H](O)[C@H](N)C[C@H](N)[C@H]3O[C@H]3O[C@H](CO)[C@@H](O)[C@H](O)[C@H]3N)O[C@@H]2CO)[C@H](N)[C@@H](O)[C@@H]1O [Paromomycin Sulfate] | 1.04
CN(C)CCC=C1c2ccccc2C=Cc2ccccc21 [Cyclobenzaprine HCl] | 0
CCNC(=O)[C@@H]1CCCN1C(=O)[C@H](CCCNC(=N)N)NC(=O)[C@H](CC(C)C)NC(=O)[C@@H](CC(C)C)NC(=O)[C@H](Cc1ccc(O)cc1)NC(=O)[C@H](CO)NC(=O)[C@H](Cc1c[nH]c2ccccc12)NC(=O)[C@H](Cc1c[nH]cn1)NC(=O)[C@@H]1CCC(=O)N1 [Leuprolide Acetate] | 0.38
